Out of some 420,000 compounds screened, about 64,000 (15%) were called active. Inconclusive results (about 27%) are left out. The call rests on the fitted dose curve; in most records, active means well fitted inhibition curve with a large enough effect; inconclusive means small, poorly fitted or top-dose-only effect; inactive means flat fitted curve, though single readings scatter. A selection follows. A call without a number means that no potency is given here.
Potency means the concentration at half of the fitted maximal effect.

The nature of this experiment: qHTS for Inhibitors of human tyrosyl-DNA phosphodiesterase 1 (TDP1): qHTS in cells in absence of CPT. Further: nearly all actives have a fitted effect of over 55% in size. The note with it: DT40 Tdp1-/- hTDP1 cells, no CPT, ATP luminescence, 48 h; activity change, negative = growth inhibition: at 46.2 µM (top of the series). In short, it runs like this: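 A cellular qHTS used chicken DT40 cells lacking endogenous Tdp1 but carrying stably transfected human TDP1. Compounds were applied without camptothecin, and cell growth kinetics were judged by ATP-dependent luminescence after ≥48 hr.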
(qHTS replaces the single test concentration by a dilution series.)
On to `CC1CC(C)CN(C(=O)CSc2nnc(CSc3ncccn3)n2C)C1` (stereo not given), for which the Potency result is “inactive”. In the case of `Cc1cccc(S(=O)(=O)N(C)C[C@H]2OCc3cnnn3CCCC(=O)N([C@@H](C)CO)C[C@H]2C)c1`, the Potency result was “inactive”. Consider `Oc1ccc2ccccc2c1N=Nc1nccs1`, for which the Potency was 0.651 µM (active). `CCOc1ccc(-n2cnnn2)cc1S(=O)(=O)N1CCC(C)CC1C` (stereo not given): the Potency entry is “inactive”.

On to `Cc1ccc(CNC(=O)C2CCCN2C(=O)NCc2ccccc2)cc1` (stereo not given), for which the Potency result is “inactive”. With `COc1ccc(CNC(=O)COc2ccccc2C(=O)c2cnn(-c3ccccc3)c2)cc1OC`, the Potency was 14.6 µM (active). Turning to `Cc1c(CN2CCC(n3nccc3NC(=O)CCc3ccccc3)CC2)cnn1C`, the Potency entry was “inactive”. On to `Cc1nnc(N(Cc2ccco2)C(=O)c2ccno2)s1`, for which the Potency entry was “inactive”. The value for `O=C(CC(=O)N/N=C\c1ccc(F)cc1)NCCc1ccccc1` was “inactive”; that for `O=C(Nc1ccccc1-c1nnn(CC(=O)N2CCN(c3ccccc3)CC2)n1)c1cccs1` was 23.1 µM (active). The value for `COc1cc(C2C(C(=O)Nc3ccccc3OC)=C(C)Nc3ncnn32)ccc1O` (stereo not given) was “inactive”; that for `CC[C@]12c3[nH]c4ccc(OC)cc4c3CCN1C(=O)C(CC(=O)NCc1ccco1)C[C@@H]2C(=O)N1CCN(C(=O)C2CC2)CC1` (stereo not given in full) was “inactive”. Take `COc1cc(C2/C(=C(\O)c3ccc4c(c3)CC(C)O4)C(=O)C(=O)N2Cc2ccco2)ccc1O` (stereo not given): the Potency result was “inactive”.

As for `COC(=O)C1=C(c2ccccc2)c2ccccc2S(=O)(=O)N1CC(=O)Nc1ccccc1C(F)(F)F`, the Potency entry is “inactive”. To `CC[C@@H]1CC2=C(C(=O)OC(C)(C)O2)[C@@H](CC)O1` belongs “inactive”; to `COc1ccc(CNC(=O)c2c(C)cc(=O)oc2C)cc1OC`, “inactive”. As to `O=C(Cc1ccccc1)NC(=S)Nc1ccc(N2CCCCC2)cc1`, the Potency is 23.1 µM (active).

Take `CCOC(CNC(=O)C(=O)NCC(c1ccco1)N1CCN(c2ccc(OC)cc2)CC1)OCC` (stereo not given): the Potency result is “inactive”. The value for `COC(=O)c1sccc1NC(=O)CCC1CCCC1` was “inactive”; that for `O=C(NCc1ccc2c(c1)OCO2)c1c(-c2ccsc2)sc2ccccc12` was 14.6 µM (active). The value for `Cc1cc(O)c(C2(O)C(=O)Nc3ccccc32)cc1C` (stereo not given) was “inactive”.

With `COc1ccc(/C=N/Nc2nc(-c3ccc(C)cc3)c(C#N)c(=O)[nH]2)cc1`, the Potency result is “inactive”. To `COc1ccc(C(CCNCc2ccccc2F)c2ccc(F)cc2)cc1` (stereo not given) belongs 13 µM (active). The value for `COc1ccc2nc(C)cc(Nc3cccc(C(=O)O)c3)c2c1` was “inactive”; that for `O=c1cc(COc2cccc(C(F)(F)F)c2)nc2sc3c(n12)CCCC3` was “inactive”; that for `CC(C)(C)c1cc(NC(=O)NN2CCOCC2)nn1-c1c(Cl)cc(Cl)cc1Cl` was 14.6 µM (active).

For the compound `CC(C)(C)NC(=O)Cn1cnc2cc([N+](=O)[O-])ccc2c1=O`, the Potency entry is “inactive”. The value for `Cc1ccc(OCC(=O)Nc2ccc(N3CCN(C(=O)c4ccco4)CC3)cc2)c(C)c1` was 8.2 µM (active). To `CCOc1ccc(S(=O)(=O)N(CC(=O)O)c2ccccc2)cc1` belongs “inactive”; to `COC(=O)C1=CO[C@@H](O[C@@H]2O[C@H](CO)[C@@H](O)[C@H](O)[C@H]2O)C2C1C[C@H](O)[C@@H]2C` (stereo not given in full), “inactive”; to `CC(=O)NC1CCN(CC(=O)Nc2nccs2)CC1`, “inactive”. The value for `CCOC(=O)c1cc(OC(=O)c2ccccc2Cl)n(-c2ccccc2)n1` was “inactive”; that for `COc1ccc(S(=O)(=O)Nc2cc(C)on2)cc1NC(C)=O` was “inactive”; that for `NC(=O)COc1ccc(/C=N/NC(=O)C2CCCN2S(=O)(=O)c2ccc(Cl)cc2)cc1` (stereo not given) was “inactive”.

In the case of `CCCCc1nc2ccccc2c(NC(=O)CN2CCN(C)CC2)c1CCC`, the Potency result is “inactive”.

As for `C[C@H](CO)N1C[C@H](C)[C@@H](CN(C)S(=O)(=O)c2ccc(F)cc2)Oc2ccc(NC(=O)CCC(F)(F)F)cc2C1=O`, the Potency result was “inactive”. For the compound `Cc1ccc(-n2c(SCC(=O)Nc3ncc(Cl)cc3Cl)nc3ccccc32)cc1`, the Potency was 13 µM (active). For the compound `COc1cc(OC)cc(C(=O)N[C@H](C(=O)OCC(=O)NC(C)c2ccccc2)C(C)C)c1` (stereo not given in full), the Potency entry is “inactive”. With `CCOC(=O)c1cnc(Nc2nc3ccccc3o2)nc1CSC(=S)N1CCCCC1`, the Potency was 0.0326 µM (active).

In the case of `CC(C)C(=O)N1c2ccccc2NC2=C(C(=O)CCC2)C1c1ccc(N(C)C)cc1` (stereo not given), the Potency entry is “inactive”. To `Cc1cc(C)c(OCCN2CC(C)OC(C)C2)c(Br)c1` (stereo not given) belongs 16.4 µM (active).

As for `COc1ccc(N2CCN(c3nc(-c4ccccc4F)nc4ccccc34)CC2)cc1`, the Potency was 16.4 µM (active).

Consider `CC(=O)OCC(=O)C1CCC2C3CCC4=CC(=O)CC[C@@]4(C)C3CC[C@]12C` (stereo not given in full), for which the Potency entry is “inactive”. The value for `CC(C)C(=O)Nc1ccc(C(=O)NNC(=O)c2cccs2)cc1` was “inactive”.

Regarding `CS(=O)(=O)c1ccc2nc(NC(=O)c3ccc(Cl)nc3)sc2c1`, the Potency entry is “inactive”.

For the compound `COCc1cc(C)nc2sc3c(=O)n(-c4cccc5ccccc45)nnc3c12`, the Potency entry is “inactive”. The value for `Cc1ccccc1NC(=O)Cc1nc(COC(=O)CNC(=O)c2ccc(Cl)cc2Cl)cs1` was “inactive”. The value for `COc1ccc(NS(=O)(=O)c2ccc(NC(=S)NC(=O)CC(C)C)cc2)cc1` was 18.4 µM (active); that for `CCCC1C(=O)N2C(N(C)C)=Nc3ccc(C)cc3N2C1=O` (stereo not given) was “inactive”. The value for `COc1ccc(NC(=O)COC(=O)c2ccc(NS(=O)(=O)/C=C/c3ccccc3)cc2)cc1` was “inactive”; that for `O=C1Nc2cc(Cl)c(Cl)cc2N(O)N1c1cc(Cl)cc(Cl)c1` was “inactive”; that for `Cc1noc(C)c1CCC(=O)O` was “inactive”.

For `O=C(O)c1ccc(S(=O)(=O)c2ccccc2)s1`, the Potency entry was “inactive”. To `COc1ccc(CCC(=O)N2CCN(S(=O)(=O)c3ccc(OC)cc3)CC2)cc1` belongs “inactive”; to `CC(Sc1nncn1C)C(=O)Nc1ccccc1-c1ccccc1` (stereo not given), “inactive”; to `Cc1ccc(-n2c(C)cc(C(=O)CN3C(=O)C(=O)N(C4CCCC4)C3=O)c2C)cc1`, 25.9 µM (active).

As to `Cc1ccccc1NC(=O)C1CCCN(C(=O)NCc2ccccc2)C1` (stereo not given), the Potency result is “inactive”. To `CNc1nc(-c2ccccc2)cc(-c2ccccc2)n1` belongs “inactive”. To `CCCCSc1ncnc2c1sc1nc(N3CCOCC3)c3c(c12)CCCC3` belongs “inactive”; to `COCCNC(=O)Cn1cc2c(n1)CCCCC2`, “inactive”. To `C/C(N)=C(/C#N)C(=O)COC(=O)C1CCN(C(=O)c2ccc(Cl)cc2)CC1` belongs “inactive”; to `CC1(C)CC2CC(C)(CN2c2ncnc3ccc(Br)cc23)C1` (stereo not given), 3.26 µM (active); to `CCn1nnnc1SCC(=O)Nc1ccc(N(C)C)cc1`, “inactive”. In the case of `COc1ccccc1CNc1nc2ccc(Cl)cc2n2cnnc12`, the Potency entry is “inactive”.

Take `N[C@@H](Cc1ccccc1)C(=O)N1CCC(C(=O)NCC(=O)Nc2ccc(F)cc2)CC1`: the Potency entry was “inactive”. To `C/C(=N\NC(=O)Cc1ccc(Br)cc1)c1cccnc1` belongs “inactive”; to `CN(C)c1ccc(C=NCCc2ccc(S(N)(=O)=O)cc2)cc1`, “inactive”; to `CCCc1cc(=O)[nH]c(SCC(=O)c2c(N)n(CC(C)C)c(=O)n(C)c2=O)n1`, “inactive”. For `CCC1=C(C(=O)OC)C(c2cc(OC)ccc2OC)C(C#N)=C(N)O1` (stereo not given), the Potency result is “inactive”. Take `CCCOc1ccc(-c2cccc(NS(=O)(=O)c3ccccc3)c2)nn1`: the Potency was 23.1 µM (active). To `COc1cc(/C=C/CNC[C@H]2O[C@@H](n3cnc(C(N)=O)n3)[C@H](O)[C@@H]2O)ccc1O` belongs “inactive”; to `COc1ccccc1C(=O)Nc1ccnn1C1CCN(C(=O)C(C)(C)C)CC1`, “inactive”.

Take `CCc1cc2c(=O)c(-c3nc4ccccc4n3C)c(CCCC(=O)O)oc2cc1OC(=O)C(C)(C)C`: the Potency entry was “inactive”. For the compound `CCN(CC)C(=O)C1CCC(C)(C(=O)O)C1(C)C` (stereo not given), the Potency entry was “inactive”. To `c1ccc(C(=NNc2nc3ccccc3s2)c2ccccn2)cc1` belongs 0.13 µM (active); to `COc1ccc(N2C(=O)CCC(C(=O)Nc3ccccn3)C2c2ccc(OC)c(OC)c2)cc1` (stereo not given), “inactive”; to `COc1ccc2cc(-c3nc(Cl)c4c5c(sc4n3)CC(C)CC5)c(=O)oc2c1` (stereo not given), “inactive”. Regarding `COc1ccc(Nc2ncnc3ccc(Br)cc23)c(OC)c1`, the Potency result is “inactive”. Regarding `Cc1cc(C(=O)NC2CCN(Cc3ccccc3)CC2)n[nH]1`, the Potency entry was “inactive”. For the compound `CNC(=O)c1nnc(Cc2ccc(Cl)cc2)o1`, the Potency result was “inactive”.

Take `COc1ccc2c(CC(=O)NNC(=O)c3ccccc3F)coc2c1`: the Potency result is “inactive”. To `Cn1c(C(=O)OC(C(=O)NC2CCCCC2)c2ccccn2)cc2sccc21` (stereo not given) belongs “inactive”. For `O=C(CN1CCN(c2ncc(C(F)(F)F)cc2Cl)CC1)Nc1ccc2c(c1)OCO2`, the Potency result was “inactive”. The value for `CCC(C)N(C(=O)CSc1ncnc2c1cnn2-c1ccccc1)C1CCS(=O)(=O)C1` (stereo not given) was “inactive”. For `CCOc1ccc2oc(C(=O)N(CC)CC(=O)Nc3ccc(NC(C)=O)cc3)c(C)c2c1`, the Potency result was “inactive”. Take `CC(=O)Nc1ccc(S(=O)(=O)NC(C)C(=O)OCCOc2ccc(F)cc2)cc1` (stereo not given): the Potency result is “inactive”. For the compound `NC(=O)CC(NC(=O)Cc1cccc2ccccc12)c1ccc(NCc2cc(F)ccc2F)c([N+](=O)[O-])c1` (stereo not given), the Potency was 29.1 µM (active). For the compound `O=C(NNC(=O)C1CCN(c2ncccn2)CC1)c1ccccc1`, the Potency result was “inactive”.

Regarding `COc1ccc(-c2nc3c4ccccc4n(CC(=O)Nc4ccc(C(C)=O)cc4)c(=O)n3n2)cc1`, the Potency entry was “inactive”.

Regarding `Cc1cc(F)ccc1N1CCC(N2CCN(C)C(CCO)C2)CC1` (stereo not given), the Potency result was “inactive”. The value for `O=C(NC(=S)Nc1ncccn1)c1ccccc1Br` was “inactive”; that for `COc1ccc(-c2ocnc2C(=O)Nc2ccc3c(c2)CCC3)cc1` was “inactive”.

For `COc1cccc(CNC(=O)CCC(=O)N2CC3CCCN3c3ccccc32)c1` (stereo not given), the Potency is 16.4 µM (active). To `CCc1nc2ccc(C(=O)NC3CCN(Cc4ccccc4)CC3)cn2c1N(C)CCN1CCOCC1` belongs “inactive”; to `CCN(CC)CCN(C(=O)c1cc(Cl)sc1Cl)c1nc2cc3c(cc2s1)OCO3`, “inactive”. The value for `CCc1ccccc1NC(=O)c1ccc(F)c(S(=O)(=O)NC2CCCCCC2)c1` was “inactive”. Regarding `O=C1C[C@@H]2c3c(cccc3CN1Cc1ccccc1)C[C@@H](O)[C@H]2O`, the Potency result is “inactive”. To `Cc1cccc2cc3c(N)c(C(=O)N4CCCc5ccccc54)sc3nc12` belongs 2.59 µM (active). To `COc1ccccc1-c1noc(CSc2nc(C)cc(=O)[nH]2)n1` belongs “inactive”.

Consider `COC(=O)c1ccc(Cc2ccccc2)o1`, for which the Potency entry was “inactive”.

With `CC(=O)Nc1cc(C(=O)NCc2ccc(F)cc2)ccc1Sc1ccc(F)cc1`, the Potency result was “inactive”.

With `CCC(C)[C@H]1COCCS(=O)(=O)N1Cc1ccc(C)cc1` (stereo not given in full), the Potency result is “inactive”.

With `CC(=O)OCc1cc2cc(C)ccc2[nH]c1=O`, the Potency result is “inactive”. The value for `CCc1cc(C(=O)Nc2nnc(C3CC3)s2)sc1C` was “inactive”; that for `CC(Oc1ccccc1)C(=O)Nc1oc(-c2ccco2)c(-c2ccco2)c1C#N` (stereo not given) was “inactive”.

(Values after PubChem BioAssay AID686978 (National Center for Advancing Translational Sciences (NCATS), 2013).)
